Data taken from PubChem BioAssay.
Inconclusive results are not listed. Calls of active or inactive are those of the source.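 How the source made its calls, unless noted: active means normalized viability below 100% at a tested concentration; inactive means the rest.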

Assays:
[1] = growth inhibition of DIPG glioma cells, dose response, cell-based, SU-DIPG-XVII, MIPE5.0, CellTiter-Glo, qHTS (AID 1347060; cut-off not given, nearly all actives have AC50 up to about 26 µM;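 on AC50: cells exposed to compound for 48 hours before viability readout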); settings: SU-DIPG-XVII viability, CellTiter-Glo ATP luminescence
[2] = growth inhibition of DIPG glioma cells, dose response, cell-based, SU-DIPG-XIII, MIPE5.0, CellTiter-Glo, qHTS (AID 1347064; cut-off not given, nearly all actives have AC50 up to about 23 µM;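 on AC50: cells exposed to compound for 48 hours before the viability read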); settings: SU-DIPG-XIII viability, CellTiter-Glo ATP luminescence
[3] = viability loss in pontine glioma line – cell-based, SU-DIPG-XXV, MIPE5.0, CellTiter-Glo, qHTS, dose response (AID 1347065; cut-off not given, nearly all actives have AC50 up to about 26 µM;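 further: cells exposed to compound for 48 hours before ATP readout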); settings: CellTiter-Glo ATP luminescence
[4] = JHH-DIPG-1 glioma cell viability, MIPE5.0 library, CellTiter-Glo luminescence, qHTS (AID 1347067; cut-off not given, nearly all actives have AC50 up to about 26 µM;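 further: cells exposed to compound for 48 hours before readout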); settings: JHH-DIPG-1 glioma viability, CellTiter-Glo ATP luminescence
[5] = SU-DIPG-VI glioma cell viability, MIPE4.0 library, CellTiter-Glo luminescence, qHTS (AID 1347066; cut-off not given, nearly all actives have AC50 up to about 30 µM;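 further: cells exposed to compound for 48 hours before readout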); settings: CellTiter-Glo ATP luminescence
[6] = SU-DIPG-XXV glioma cell viability, MIPE5.0 library, qHTS (AID 1347068; cut-off not given, nearly all actives have IC50 up to about 30 µM)
[7] = modifiers of HSF1 nuclear foci, imaging, Selleck Cancer Library (AID 1347162; in the data active means plate-normalised HSF1 focus index below about 0.46); settings: human cells, at 10 µM; SSMD: measured here: HSF1 foci SSMD mean; cell count: measured here: cell number; plate-normalised HSF1 focus index: stronger effect = lower value
[8] = sensitizers of A549 cells to miR-34 induction, primary screen, imaging, A549 dox-inducible miR-34, nuclei and caspase counts (AID 1347080;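 active means compounds whose cell count with miR-34 switched on is under 0.7 times the count with it off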); settings: A549 miR-34 inducible, Hoechst nuclei count, 48 h
[9] = survival rescue of mitochondrial mutant cells in low glucose, primary screen, MELAS cybrids, Rieske KO mouse fibroblasts, CellTiter-Glo (AID 1508586;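 active means mean z-score across replicates of 1.96 or higher in either the MELAS or the Rieske mutant cell line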;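 further: z relative to plate mean and SD of compound and empty wells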)
[10] = ovarian cancer cell viability with rucaparib, profiling panel, oncology-focused library, rucaparib conditional (AID 1508598); settings: patient-derived ovarian cancer cells, CellTiter-Glo viability, 144 h, stronger effect = lower value
[11] = stronger effect = lower value, cell number ratio, induced over uninduced
[12] = measured here: relative caspase fold change +Dox/-Dox
[13] = measured here: total cells with miR-34 induction, stronger effect = lower value
[14] = measured here: total cells without miR-34 induction
[15] = MELAS cybrid survival, CellTiter-Glo 48 h, stronger effect = higher value
[16] = Rieske KO mouse fibroblast survival, CellTiter-Glo 72 h
[17] = at 0.000305 µM, OCI-C5x cells, with rucaparib 10 µM, 100% = cells with rucaparib alone
[18] = at 0.000305 µM, OCI-C5x cells, without rucaparib
[19] = at 0.000305 µM, OCI-P5x cells, with rucaparib 20 µM, 100% = cells with rucaparib alone
[20] = at 0.000305 µM, OCI-P5x cells, without rucaparib
[21] = at 0.00122 µM, OCI-C5x cells, with rucaparib 10 µM, 100% = cells with rucaparib alone
[22] = at 0.00122 µM, OCI-C5x cells, without rucaparib
[23] = at 0.00122 µM, OCI-P5x cells, with rucaparib 20 µM, 100% = cells with rucaparib alone
[24] = at 0.00122 µM, OCI-P5x cells, without rucaparib
[25] = at 0.00488 µM, OCI-C5x cells, with rucaparib 10 µM, 100% = cells with rucaparib alone
[26] = at 0.00488 µM, OCI-C5x cells, without rucaparib
[27] = at 0.00488 µM, OCI-P5x cells, with rucaparib 20 µM, 100% = cells with rucaparib alone
[28] = at 0.00488 µM, OCI-P5x cells, without rucaparib
[29] = at 0.0195 µM, OCI-C5x cells, with rucaparib 10 µM, 100% = cells with rucaparib alone
[30] = at 0.0195 µM, OCI-C5x cells, without rucaparib
[31] = at 0.0195 µM, OCI-P5x cells, with rucaparib 20 µM, 100% = cells with rucaparib alone
[32] = at 0.0195 µM, OCI-P5x cells, without rucaparib
[33] = at 0.0781 µM, OCI-C5x cells, with rucaparib 10 µM, 100% = cells with rucaparib alone
[34] = at 0.0781 µM, OCI-C5x cells, without rucaparib
[35] = at 0.0781 µM, OCI-P5x cells, with rucaparib 20 µM, 100% = cells with rucaparib alone
[36] = at 0.0781 µM, OCI-P5x cells, without rucaparib
[37] = at 0.313 µM, OCI-C5x cells, with rucaparib 10 µM, 100% = cells with rucaparib alone
[38] = at 0.313 µM, OCI-C5x cells, without rucaparib
[39] = at 0.313 µM, OCI-P5x cells, with rucaparib 20 µM, 100% = cells with rucaparib alone
[40] = at 0.313 µM, OCI-P5x cells, without rucaparib
[41] = at 1.25 µM, OCI-C5x cells, with rucaparib 10 µM, 100% = cells with rucaparib alone
[42] = at 1.25 µM, OCI-C5x cells, without rucaparib
[43] = at 1.25 µM, OCI-P5x cells, with rucaparib 20 µM, 100% = cells with rucaparib alone
[44] = at 1.25 µM, OCI-P5x cells, without rucaparib
[45] = at 5 µM, OCI-C5x cells, with rucaparib 10 µM, 100% = cells with rucaparib alone
[46] = at 5 µM, OCI-C5x cells, without rucaparib
[47] = at 5 µM, OCI-P5x cells, with rucaparib 20 µM, 100% = cells with rucaparib alone
[48] = at 5 µM, OCI-P5x cells, without rucaparib

O=C(/C=C\n1cnc(-c2cc(C(F)(F)F)cc(C(F)(F)F)c2)n1)NNc1ccccn1
active: AC50 [1] 2.95 µM | AC50 [2] 0.295 µM | AC50 [3] 5.25 µM | AC50 [4] 13.2 µM

CCC[C@H](NC(=O)[C@@H]1[C@H]2CCC[C@H]2CN1C(=O)[C@@H](NC(=O)[C@@H](NC(=O)c1cnccn1)C1CCCCC1)C(C)(C)C)C(=O)C(=O)NC1CC1
inactive: outcome [1] | outcome [2] | outcome [3] | outcome [5] | outcome [6]
active: AC50 [4] 18.6 µM

CCOc1ccc(Cc2cc([C@@H]3O[C@H](CO)[C@@H](O)[C@H](O)[C@H]3O)ccc2Cl)cc1
inactive: outcome [1] | outcome [2] | outcome [3] | outcome [5] | outcome [4] | outcome [6] | plate-normalised HSF1 focus index [7] 1.07
6780: cell count [7]
1.4: SSMD [7]

Nc1ccc(/C=C/C(=O)NCc2cc3cc(-c4ccc(C(=O)N5CCC(F)(F)CC5)cc4)cc(-c4ccc(F)cc4)c3o2)cn1
active: AC50 [1] 0.105 µM | AC50 [2] 0.372 µM | AC50 [3] 0.742 µM | AC50 [4] 0.525 µM

COCCOc1nc(-c2ccc(Cl)c(Cl)c2)n(-c2ccc(NC(=O)CCl)cc2)n1
3290: cell count [8, 14]
-7.88: z-score [9, 16]
3760: cell count [8, 13]
0.519: fold change [8, 12]
inactive: outcome [5] | outcome [6] | fold change [8, 11] 1.14 | z-score [9, 15] -0.782 | viability [10, 17] 125% | viability [10, 18] 115% | viability [10, 19] 104% | viability [10, 20] 105% | viability [10, 21] 131% | viability [10, 22] 104% | viability [10, 24] 103% | viability [10, 25] 131% | viability [10, 26] 113% | viability [10, 27] 105% | viability [10, 29] 114% | viability [10, 30] 106% | viability [10, 31] 103% | viability [10, 32] 100% | viability [10, 33] 125% | viability [10, 34] 111% | viability [10, 37] 124% | viability [10, 38] 112% | viability [10, 42] 112%
active: AC50 [1] 1.32 µM | AC50 [2] 2.63 µM | AC50 [3] 2.95 µM | AC50 [4] 2.63 µM | viability [10, 23] 93.4% | viability [10, 28] 99.8% | viability [10, 35] 95.6% | viability [10, 36] 97.3% | viability [10, 39] 96.8% | viability [10, 40] 90.6% | viability [10, 41] 97.1% | viability [10, 43] 86.3% | viability [10, 44] 86.9% | viability [10, 45] 2.67% | viability [10, 46] 92.5% | viability [10, 47] 1.14% | viability [10, 48] 6.27%

O=C(O)/C(S)=C/c1ccc(I)cc1
inactive: outcome [1] | outcome [2] | outcome [3]

O=C(/C=C\n1cnc(-c2cc(C(F)(F)F)cc(C(F)(F)F)c2)n1)N1CC(F)(F)C1
active: AC50 [1] 1.18 µM | AC50 [2] 2.63 µM | AC50 [3] 13.2 µM | AC50 [4] 9.34 µM

O=C(O)CCCCC(CCSCc1ccccc1)SCc1ccccc1 (stereo unspecified)
9470: cell count [8, 13]
0.838: fold change [8, 12]
0.614: z-score [9, 16]
10600: cell count [8, 14]
inactive: outcome [1] | outcome [2] | outcome [3] | outcome [5] | outcome [4] | outcome [6] | fold change [8, 11] 0.896 | z-score [9, 15] -0.291

OC1CCC(Nc2ncc3nc(Nc4c(F)cc(F)cc4F)n([C@@H]4CCOC4)c3n2)CC1 (stereo partly specified)
inactive: outcome [1] | outcome [2] | outcome [3] | outcome [5] | outcome [4] | outcome [6]

CCCc1cc(C)[nH]c(=O)c1CNC(=O)c1cc(-c2ccnc(N3CCN(C)CC3)c2)cc2c1cnn2C(C)C
inactive: outcome [1] | outcome [2] | outcome [3]

CCn1c(=O)c(-c2ccn[nH]2)cc2c(C)nc(N)nc21
active: AC50 [1] 7.42 µM | AC50 [2] 5.9 µM | AC50 [3] 4.17 µM

CCO[C@@H]1OC(=O)C[C@@H]1NC(=O)[C@@H]1CCCN1C(=O)[C@@H](NC(=O)c1ccc(N)c(Cl)c1)C(C)(C)C
inactive: outcome [2] | outcome [3] | outcome [5] | outcome [4] | outcome [6]
active: AC50 [1] 23.5 µM

Cn1cncc1C(N)(c1ccc(Cl)cc1)c1ccc2c(c1)c(-c1cccc(Cl)c1)cc(=O)n2C (stereo unspecified)
active: AC50 [1] 18.6 µM | AC50 [2] 16.6 µM | AC50 [3] 8.33 µM | AC50 [4] 18.6 µM

O=C(C[C@@H]1C/C=C\CCC(=O)O[C@H](c2ccccc2)CNC1=O)NCc1ccc(Cl)cc1
inactive: outcome [1] | outcome [2] | outcome [3] | outcome [5] | outcome [4] | outcome [6]

NC(=O)C1CCCc2c1[nH]c1ccc(Cl)cc21 (stereo unspecified)
6830: cell count [7]
active: viability [10, 19] 92.1% | viability [10, 20] 96.9% | viability [10, 45] 100% | viability [10, 47] 95%
1.46: SSMD [7]
7260: cell count [8, 14]
inactive: outcome [1] | outcome [2] | outcome [3] | outcome [5] | outcome [4] | outcome [6] | fold change [8, 11] 1.01 | plate-normalised HSF1 focus index [7] 1.08 | z-score [9, 15] -0.456 | viability [10, 17] 114% | viability [10, 18] 113% | viability [10, 21] 118% | viability [10, 22] 119% | viability [10, 23] 109% | viability [10, 24] 101% | viability [10, 25] 117% | viability [10, 26] 114% | viability [10, 27] 105% | viability [10, 28] 111% | viability [10, 29] 106% | viability [10, 30] 115% | viability [10, 31] 109% | viability [10, 32] 116% | viability [10, 33] 113% | viability [10, 34] 112% | viability [10, 35] 105% | viability [10, 36] 117% | viability [10, 37] 112% | viability [10, 38] 124% | viability [10, 39] 105% | viability [10, 40] 120% | viability [10, 41] 109% | viability [10, 42] 118% | viability [10, 43] 107% | viability [10, 44] 120% | viability [10, 46] 124% | viability [10, 48] 114%
7360: cell count [8, 13]
-0.725: z-score [9, 16]
0.695: fold change [8, 12]
